Residue numbers refer to the chain shown, from its start.
Legend:
Assay in all cases: protein-binding microarray (PBM); PBM: ~300 nM protein, 6 mM HEPES pH 7.8, 80 mM KCl, 0.5 mM EDTA, 0.5 mM EGTA, 6% glycerol, 35 ng/ul poly-dIdC, 1% milk, 1 h, room temperature; Ap Aiptasia and Nv Nematostella (sea anemones) / Co Capsaspora / Aq Amphimedon (sponge) / Dm Drosophila / Hu human; RHD is the Rel homology domain; high values mean tight binding
Settings in all cases: dsDNA, one strand shown
GST-Ap-NF-kB RHD = target: T1, GST-Ap-NF-kB RHD (Exaiptasia pallida (Aiptasia), UniProt A0A913YAJ5 2-422)
T1 sequence: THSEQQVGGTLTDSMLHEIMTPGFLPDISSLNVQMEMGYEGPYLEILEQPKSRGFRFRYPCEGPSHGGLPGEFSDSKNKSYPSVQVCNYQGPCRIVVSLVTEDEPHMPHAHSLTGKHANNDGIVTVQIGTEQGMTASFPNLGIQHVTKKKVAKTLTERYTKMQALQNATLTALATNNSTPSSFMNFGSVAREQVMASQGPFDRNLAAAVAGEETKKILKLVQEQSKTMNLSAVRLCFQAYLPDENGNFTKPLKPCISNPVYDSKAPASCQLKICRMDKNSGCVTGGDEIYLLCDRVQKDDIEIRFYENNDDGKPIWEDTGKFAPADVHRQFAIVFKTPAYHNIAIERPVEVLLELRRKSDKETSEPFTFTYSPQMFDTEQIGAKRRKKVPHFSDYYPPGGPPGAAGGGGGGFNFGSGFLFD

[1] = target: T2, GST-Nv-NF-kB (Cys allele) (Nematostella vectensis, UniProt E5G601 2-411)
T2 sequence: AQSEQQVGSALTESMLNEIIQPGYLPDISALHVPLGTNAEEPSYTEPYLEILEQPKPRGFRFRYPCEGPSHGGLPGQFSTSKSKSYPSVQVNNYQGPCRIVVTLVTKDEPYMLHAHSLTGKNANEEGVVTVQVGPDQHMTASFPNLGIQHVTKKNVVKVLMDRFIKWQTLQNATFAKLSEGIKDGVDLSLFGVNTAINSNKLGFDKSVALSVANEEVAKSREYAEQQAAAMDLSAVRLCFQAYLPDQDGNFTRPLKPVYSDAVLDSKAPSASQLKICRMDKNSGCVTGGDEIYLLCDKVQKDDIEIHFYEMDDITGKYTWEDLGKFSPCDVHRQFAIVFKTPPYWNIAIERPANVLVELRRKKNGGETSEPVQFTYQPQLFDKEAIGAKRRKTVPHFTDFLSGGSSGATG

[2] = target: T3, GST-Nv-NF-kB (Ser allele) (Nematostella vectensis, UniProt A7UNT2 2-411)
T3 sequence: T2 sequence with Q21R, C66S, S207N, E215Q, V217A, E225K, A268E, D399E

GST-Co-NF-kB = target: T4, GST-Co-NF-kB (Capsaspora owczarzaki, UniProt F1ARL5 200-546)
T4 sequence: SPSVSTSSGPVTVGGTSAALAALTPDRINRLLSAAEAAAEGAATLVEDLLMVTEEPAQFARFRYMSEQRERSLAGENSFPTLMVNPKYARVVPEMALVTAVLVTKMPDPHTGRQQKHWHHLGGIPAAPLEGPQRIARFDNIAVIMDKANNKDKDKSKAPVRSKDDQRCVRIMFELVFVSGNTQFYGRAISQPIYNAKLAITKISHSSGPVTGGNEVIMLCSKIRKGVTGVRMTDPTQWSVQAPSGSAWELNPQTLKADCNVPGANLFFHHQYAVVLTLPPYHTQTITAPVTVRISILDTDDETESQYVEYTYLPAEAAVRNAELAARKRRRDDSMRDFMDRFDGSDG

GST-Dm-Relish = target: T5, GST-Dm-Relish (Drosophila melanogaster, UniProt Q94527 99-473)
T5 sequence: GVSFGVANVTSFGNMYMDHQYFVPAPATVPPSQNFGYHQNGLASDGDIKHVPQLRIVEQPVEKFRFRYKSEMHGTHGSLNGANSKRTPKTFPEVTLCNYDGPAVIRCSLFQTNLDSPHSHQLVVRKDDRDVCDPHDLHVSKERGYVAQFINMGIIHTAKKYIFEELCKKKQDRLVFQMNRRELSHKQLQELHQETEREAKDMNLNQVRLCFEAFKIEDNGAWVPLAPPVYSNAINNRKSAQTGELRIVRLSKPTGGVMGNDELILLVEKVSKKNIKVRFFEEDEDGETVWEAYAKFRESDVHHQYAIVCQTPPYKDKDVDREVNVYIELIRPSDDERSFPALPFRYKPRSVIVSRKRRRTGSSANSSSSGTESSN

GST-Aq-NF-kB = target: T6, GST-Aq-NF-kB (Amphimedon queenslandica, UniProt A9Y5G7 2-389)
T6 sequence: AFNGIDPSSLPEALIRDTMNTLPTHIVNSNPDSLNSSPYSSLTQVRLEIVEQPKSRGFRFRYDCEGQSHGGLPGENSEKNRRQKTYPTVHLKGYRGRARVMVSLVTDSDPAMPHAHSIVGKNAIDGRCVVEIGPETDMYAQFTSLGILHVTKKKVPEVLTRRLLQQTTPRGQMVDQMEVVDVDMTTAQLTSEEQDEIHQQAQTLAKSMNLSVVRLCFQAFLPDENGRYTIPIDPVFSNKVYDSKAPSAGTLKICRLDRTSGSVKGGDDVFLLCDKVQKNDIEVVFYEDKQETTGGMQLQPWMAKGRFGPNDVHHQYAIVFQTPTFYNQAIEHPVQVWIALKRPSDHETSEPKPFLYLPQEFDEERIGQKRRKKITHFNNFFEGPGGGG

GST-Hu-p50 = GST-Hu-p50 (Homo sapiens, UniProt P19838 7-356)
Chain of GST-Hu-p50 (P19838 7-356): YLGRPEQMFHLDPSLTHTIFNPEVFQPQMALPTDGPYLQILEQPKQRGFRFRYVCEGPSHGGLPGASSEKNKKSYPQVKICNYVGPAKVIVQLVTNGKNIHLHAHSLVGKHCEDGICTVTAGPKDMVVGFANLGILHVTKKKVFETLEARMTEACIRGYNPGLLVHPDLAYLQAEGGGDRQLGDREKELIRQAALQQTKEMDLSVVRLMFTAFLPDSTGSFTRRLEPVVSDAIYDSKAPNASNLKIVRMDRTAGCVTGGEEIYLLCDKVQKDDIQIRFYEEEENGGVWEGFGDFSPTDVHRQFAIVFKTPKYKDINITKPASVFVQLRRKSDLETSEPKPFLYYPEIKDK

Row | Sequence | binding signal (GST-Ap-NF-kB RHD) [z-score] | binding signal [1] [z-score] | binding signal [2] [z-score] | binding signal (GST-Co-NF-kB) [z-score] | binding signal (GST-Dm-Relish) [z-score] | binding signal (GST-Aq-NF-kB) [z-score] | binding signal (GST-Hu-p50) [z-score]
1 | CCGATTAACATCAAAAAGTCCCGTGATGTTAATCGGGTCTTGATTCGCTTGACGCTGCTG | 7.34 | 9.76 | 8.57 | 2.47 | 9 | 8.05 | 6.44
2 | CCGATTAACATCAATAACCCCCATGATGTTAATCGGGTCTTGATTCGCTTGACGCTGCTG | 5.5 | 4.47 | 4.38 | 2.27 | 5.69 | 4.84 | 5.31
3 | CCGATTAACATCAGGAATGCCCCTGATGTTAATCGGGTCTTGATTCGCTTGACGCTGCTG | 5.19 | 6.58 | 3.31 | 1.64 | 5.92 | 7.72 | 5.39
4 | CCGATTAACATCAACGATTCCCCTGATGTTAATCGGGTCTTGATTCGCTTGACGCTGCTG | 5.94 | 6.55 | 8.86 | 6.02 | 3.74 | 4.38 | 5.62
5 | CCGATTAACATCAATGCCCCCCCTGATGTTAATCGGGTCTTGATTCGCTTGACGCTGCTG | 5.2 | 2.82 | 3.53 | 5.03 | 4.02 | 4.04 | 4.02
6 | CCGATTAACATCAAATTTCCCAATGATGTTAATCGGGTCTTGATTCGCTTGACGCTGCTG | 2.25 | 4.12 | 3.77 | 3.94 | 2.51 | 3.58 | 3.39
7 | CCGATTAACATCAAGGGGATTCCTGATGTTAATCGGGTCTTGATTCGCTTGACGCTGCTG | 10.4 | 10.4 | 9.96 | 2.68 | 9.9 | 7.84 | 7.29
8 | CCGATTAACATCAGGACTTTCCCTGATGTTAATCGGGTCTTGATTCGCTTGACGCTGCTG | 6.5 | 10.2 | 6.68 | 1.87 | 7.98 | 10.5 | 5.32
9 | CCGATTAACATCAGGAAATCCCCTGATGTTAATCGGGTCTTGATTCGCTTGACGCTGCTG | 10.8 | 12.1 | 12.5 | 4.46 | 10.3 | 10.9 | 8.31
10 | CCGATTAACATCAAAGTCCCCCGTGATGTTAATCGGGTCTTGATTCGCTTGACGCTGCTG | 6.78 | 5.8 | 6.12 | 6.7 | 7.35 | 5.87 | 5.37
11 | CCGATTAACATCATATGGGAAAATGATGTTAATCGGGTCTTGATTCGCTTGACGCTGCTG | 1.55 | 3.76 | 4.82 | 3.09 | 1.12 | 2.17 | 2.72
12 | CCGATTAACATCAGGGCATCCCCTGATGTTAATCGGGTCTTGATTCGCTTGACGCTGCTG | 7.7 | 8.03 | 5.95 | 2.46 | 9.13 | 8.18 | 5.52

From article PMC5700166
